Results on four compounds are retold here after ChEMBL document CHEMBL1961873, “Compounds: GSK PKIS; Assays: Nanosyn kinase panel” (2012).

The target of test [1] is High affinity nerve growth factor receptor (Homo sapiens) (UniProt P04629). Particulars: at 1 µM.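 Also: each value is the mean percent inhibition of TRKA.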
Test [2] concerns the target BDNF/NT-3 growth factors receptor (Homo sapiens) (UniProt Q16620). As to conditions: at 0.1 µM.
Test [3] has the same target. Particulars: at 1 µM.
Test [4] has as its target NT-3 growth factor receptor (Homo sapiens) (UniProt Q16288). As to conditions: at 0.1 µM.
Test [5] shares this target. As to conditions: at 1 µM.
The target of test [6] is T1, Tyrosine-protein kinase TXK (Homo sapiens) (UniProt P42681).
T1 sequence (whole entry): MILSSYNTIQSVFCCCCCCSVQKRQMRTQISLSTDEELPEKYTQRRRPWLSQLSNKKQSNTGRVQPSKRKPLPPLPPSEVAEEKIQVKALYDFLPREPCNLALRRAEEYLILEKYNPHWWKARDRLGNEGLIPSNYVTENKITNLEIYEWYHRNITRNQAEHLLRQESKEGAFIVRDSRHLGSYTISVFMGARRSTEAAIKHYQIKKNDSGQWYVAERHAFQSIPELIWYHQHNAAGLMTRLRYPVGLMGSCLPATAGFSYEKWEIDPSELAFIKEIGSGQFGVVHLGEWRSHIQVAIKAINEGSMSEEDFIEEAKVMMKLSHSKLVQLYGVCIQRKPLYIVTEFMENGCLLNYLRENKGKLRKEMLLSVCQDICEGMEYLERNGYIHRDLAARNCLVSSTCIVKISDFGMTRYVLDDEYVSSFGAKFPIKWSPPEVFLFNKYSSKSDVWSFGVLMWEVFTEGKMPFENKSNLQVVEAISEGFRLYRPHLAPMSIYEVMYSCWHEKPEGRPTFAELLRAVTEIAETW
Particulars: at 0.1 µM.

In test [7] the target is T1, Tyrosine-protein kinase TXK (Homo sapiens). Particulars: at 1 µM.
Test [8] concerns the target Non-receptor tyrosine-protein kinase TYK2 (Homo sapiens) (UniProt P29597). As to conditions: at 0.1 µM.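 Also: each value is a mean of the inhibition readings.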
For test [9], the target named is T2, Dual specificity protein kinase TTK (Homo sapiens) (UniProt P33981).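 Also: reported figures are mean TTK inhibition at 1 µM.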
T2 sequence (whole entry): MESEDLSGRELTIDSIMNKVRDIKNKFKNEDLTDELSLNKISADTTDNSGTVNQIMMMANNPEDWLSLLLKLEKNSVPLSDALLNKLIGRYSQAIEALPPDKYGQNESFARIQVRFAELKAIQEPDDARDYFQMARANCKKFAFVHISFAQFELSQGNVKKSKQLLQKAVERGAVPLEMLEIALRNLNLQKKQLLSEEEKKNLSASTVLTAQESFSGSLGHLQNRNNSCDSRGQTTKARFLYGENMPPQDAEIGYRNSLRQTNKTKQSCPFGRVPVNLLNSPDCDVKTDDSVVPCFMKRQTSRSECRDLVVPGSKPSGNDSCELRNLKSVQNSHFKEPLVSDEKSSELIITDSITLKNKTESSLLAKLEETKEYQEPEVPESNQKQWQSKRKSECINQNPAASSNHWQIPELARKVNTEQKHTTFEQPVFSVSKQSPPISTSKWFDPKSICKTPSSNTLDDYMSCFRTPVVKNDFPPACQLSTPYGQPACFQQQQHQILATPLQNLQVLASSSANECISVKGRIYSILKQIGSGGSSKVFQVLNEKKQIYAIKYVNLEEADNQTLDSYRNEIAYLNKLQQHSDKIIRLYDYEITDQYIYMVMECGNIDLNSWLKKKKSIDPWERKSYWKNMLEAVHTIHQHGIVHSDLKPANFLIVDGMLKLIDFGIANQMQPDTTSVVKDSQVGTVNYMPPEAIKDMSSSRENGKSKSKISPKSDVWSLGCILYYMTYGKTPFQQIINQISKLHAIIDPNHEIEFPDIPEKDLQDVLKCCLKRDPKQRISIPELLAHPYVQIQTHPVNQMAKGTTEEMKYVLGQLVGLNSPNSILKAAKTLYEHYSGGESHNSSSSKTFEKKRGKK
As to conditions: at 1 µM.

Test [10] addresses T3, Aurora kinase A (Homo sapiens) (UniProt O14965).
T3 sequence (whole entry): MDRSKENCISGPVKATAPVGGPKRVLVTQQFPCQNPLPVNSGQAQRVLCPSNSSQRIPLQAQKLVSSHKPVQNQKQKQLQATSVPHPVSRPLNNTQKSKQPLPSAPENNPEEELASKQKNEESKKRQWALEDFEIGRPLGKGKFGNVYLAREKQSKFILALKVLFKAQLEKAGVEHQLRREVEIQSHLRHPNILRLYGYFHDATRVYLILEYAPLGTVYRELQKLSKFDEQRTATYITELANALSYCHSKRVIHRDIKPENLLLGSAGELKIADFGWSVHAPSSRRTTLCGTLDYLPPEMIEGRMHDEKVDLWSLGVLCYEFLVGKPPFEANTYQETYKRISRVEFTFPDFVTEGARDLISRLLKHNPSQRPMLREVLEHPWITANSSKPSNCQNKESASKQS
As to conditions: at 0.1 µM.

Test [11] concerns the target T3, Aurora kinase A (Homo sapiens). As to conditions: at 1 µM.
The target of test [12] is Aurora kinase B (Homo sapiens) (UniProt Q96GD4). Particulars: at 0.1 µM.
The target is the same in test [13]. Particulars: at 1 µM.
Test [14] concerns the target T4, Aurora kinase C (Homo sapiens) (UniProt Q9UQB9).
T4 sequence (whole entry): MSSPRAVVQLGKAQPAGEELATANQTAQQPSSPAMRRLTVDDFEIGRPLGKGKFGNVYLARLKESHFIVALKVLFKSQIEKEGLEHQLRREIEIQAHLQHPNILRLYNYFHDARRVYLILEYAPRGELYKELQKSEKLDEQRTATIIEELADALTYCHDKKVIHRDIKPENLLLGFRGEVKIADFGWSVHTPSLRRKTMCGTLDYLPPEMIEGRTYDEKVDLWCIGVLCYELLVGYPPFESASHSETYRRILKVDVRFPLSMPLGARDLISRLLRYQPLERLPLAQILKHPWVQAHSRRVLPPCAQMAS
Particulars: at 0.1 µM.

Test [15] addresses T4, Aurora kinase C (Homo sapiens). As to conditions: at 1 µM.
The target of test [16] is Serine/threonine-protein kinase 10 (Homo sapiens) (UniProt O94804). Particulars: at 0.1 µM.
The target is the same in test [17]. As to conditions: at 1 µM.
Test [18] has as its target T5, Mitogen-activated protein kinase kinase kinase kinase 2 (Homo sapiens) (UniProt Q12851).
T5 sequence (whole entry): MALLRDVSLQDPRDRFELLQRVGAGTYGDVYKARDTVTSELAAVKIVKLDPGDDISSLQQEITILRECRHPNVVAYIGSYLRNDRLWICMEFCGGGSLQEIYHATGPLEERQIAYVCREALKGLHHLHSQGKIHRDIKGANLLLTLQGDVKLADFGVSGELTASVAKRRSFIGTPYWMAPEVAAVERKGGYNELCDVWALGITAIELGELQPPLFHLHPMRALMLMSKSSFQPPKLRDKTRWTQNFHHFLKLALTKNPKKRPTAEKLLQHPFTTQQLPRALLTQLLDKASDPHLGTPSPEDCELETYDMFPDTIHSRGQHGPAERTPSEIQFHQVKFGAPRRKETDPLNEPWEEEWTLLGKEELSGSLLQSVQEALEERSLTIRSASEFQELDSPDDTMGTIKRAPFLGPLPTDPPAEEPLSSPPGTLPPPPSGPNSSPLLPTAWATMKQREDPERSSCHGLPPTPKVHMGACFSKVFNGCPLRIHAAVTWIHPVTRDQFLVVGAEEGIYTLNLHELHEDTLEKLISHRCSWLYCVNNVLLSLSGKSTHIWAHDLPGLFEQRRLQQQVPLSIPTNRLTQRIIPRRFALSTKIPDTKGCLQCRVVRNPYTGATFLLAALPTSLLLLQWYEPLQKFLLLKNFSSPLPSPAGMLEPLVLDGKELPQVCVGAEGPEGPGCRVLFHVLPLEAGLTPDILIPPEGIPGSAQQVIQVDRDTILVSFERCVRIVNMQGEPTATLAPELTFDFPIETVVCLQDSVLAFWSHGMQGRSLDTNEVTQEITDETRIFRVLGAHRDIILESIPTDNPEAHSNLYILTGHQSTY
Particulars: at 0.1 µM.

Test [19] addresses T5, Mitogen-activated protein kinase kinase kinase kinase 2 (Homo sapiens). Particulars: at 1 µM.
Test [20] has as its target Mitogen-activated protein kinase kinase kinase kinase 4 (Homo sapiens) (UniProt O95819). As to conditions: at 0.1 µM.

Sequence of BDNF/NT-3 growth factors receptor (Homo sapiens) (Q16620 32-822 limits assumed): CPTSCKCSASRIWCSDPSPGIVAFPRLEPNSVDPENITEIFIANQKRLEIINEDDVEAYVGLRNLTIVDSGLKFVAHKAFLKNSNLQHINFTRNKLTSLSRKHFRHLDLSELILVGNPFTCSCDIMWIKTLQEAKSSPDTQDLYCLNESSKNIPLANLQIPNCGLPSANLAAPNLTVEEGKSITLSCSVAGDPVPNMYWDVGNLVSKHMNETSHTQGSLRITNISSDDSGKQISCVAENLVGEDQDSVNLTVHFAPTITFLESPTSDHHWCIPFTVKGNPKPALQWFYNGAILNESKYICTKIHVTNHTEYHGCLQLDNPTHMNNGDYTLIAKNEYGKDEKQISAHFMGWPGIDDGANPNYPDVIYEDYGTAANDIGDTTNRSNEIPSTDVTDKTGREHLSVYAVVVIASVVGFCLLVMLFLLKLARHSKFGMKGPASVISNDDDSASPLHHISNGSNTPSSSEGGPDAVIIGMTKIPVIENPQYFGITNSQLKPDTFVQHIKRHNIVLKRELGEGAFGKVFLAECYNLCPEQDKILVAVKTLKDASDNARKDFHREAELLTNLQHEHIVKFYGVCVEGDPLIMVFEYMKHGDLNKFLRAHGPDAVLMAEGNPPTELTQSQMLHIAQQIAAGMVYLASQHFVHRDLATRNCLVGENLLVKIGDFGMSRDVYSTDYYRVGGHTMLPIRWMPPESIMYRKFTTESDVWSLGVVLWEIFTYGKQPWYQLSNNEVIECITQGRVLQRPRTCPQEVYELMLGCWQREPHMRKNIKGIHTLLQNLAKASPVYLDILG
Sequence of Aurora kinase B (Homo sapiens) (Q96GD4 whole entry): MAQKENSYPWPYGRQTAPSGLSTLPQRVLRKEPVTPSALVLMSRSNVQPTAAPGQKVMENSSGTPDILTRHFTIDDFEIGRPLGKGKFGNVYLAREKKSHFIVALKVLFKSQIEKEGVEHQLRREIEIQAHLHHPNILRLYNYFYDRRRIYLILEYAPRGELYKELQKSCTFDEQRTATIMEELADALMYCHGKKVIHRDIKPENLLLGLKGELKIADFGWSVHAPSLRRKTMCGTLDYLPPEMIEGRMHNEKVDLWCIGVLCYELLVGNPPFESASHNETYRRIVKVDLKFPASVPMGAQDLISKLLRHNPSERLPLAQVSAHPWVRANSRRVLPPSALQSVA
Sequence of Mitogen-activated protein kinase kinase kinase kinase 4 (Homo sapiens) (O95819 2-1239 limits assumed): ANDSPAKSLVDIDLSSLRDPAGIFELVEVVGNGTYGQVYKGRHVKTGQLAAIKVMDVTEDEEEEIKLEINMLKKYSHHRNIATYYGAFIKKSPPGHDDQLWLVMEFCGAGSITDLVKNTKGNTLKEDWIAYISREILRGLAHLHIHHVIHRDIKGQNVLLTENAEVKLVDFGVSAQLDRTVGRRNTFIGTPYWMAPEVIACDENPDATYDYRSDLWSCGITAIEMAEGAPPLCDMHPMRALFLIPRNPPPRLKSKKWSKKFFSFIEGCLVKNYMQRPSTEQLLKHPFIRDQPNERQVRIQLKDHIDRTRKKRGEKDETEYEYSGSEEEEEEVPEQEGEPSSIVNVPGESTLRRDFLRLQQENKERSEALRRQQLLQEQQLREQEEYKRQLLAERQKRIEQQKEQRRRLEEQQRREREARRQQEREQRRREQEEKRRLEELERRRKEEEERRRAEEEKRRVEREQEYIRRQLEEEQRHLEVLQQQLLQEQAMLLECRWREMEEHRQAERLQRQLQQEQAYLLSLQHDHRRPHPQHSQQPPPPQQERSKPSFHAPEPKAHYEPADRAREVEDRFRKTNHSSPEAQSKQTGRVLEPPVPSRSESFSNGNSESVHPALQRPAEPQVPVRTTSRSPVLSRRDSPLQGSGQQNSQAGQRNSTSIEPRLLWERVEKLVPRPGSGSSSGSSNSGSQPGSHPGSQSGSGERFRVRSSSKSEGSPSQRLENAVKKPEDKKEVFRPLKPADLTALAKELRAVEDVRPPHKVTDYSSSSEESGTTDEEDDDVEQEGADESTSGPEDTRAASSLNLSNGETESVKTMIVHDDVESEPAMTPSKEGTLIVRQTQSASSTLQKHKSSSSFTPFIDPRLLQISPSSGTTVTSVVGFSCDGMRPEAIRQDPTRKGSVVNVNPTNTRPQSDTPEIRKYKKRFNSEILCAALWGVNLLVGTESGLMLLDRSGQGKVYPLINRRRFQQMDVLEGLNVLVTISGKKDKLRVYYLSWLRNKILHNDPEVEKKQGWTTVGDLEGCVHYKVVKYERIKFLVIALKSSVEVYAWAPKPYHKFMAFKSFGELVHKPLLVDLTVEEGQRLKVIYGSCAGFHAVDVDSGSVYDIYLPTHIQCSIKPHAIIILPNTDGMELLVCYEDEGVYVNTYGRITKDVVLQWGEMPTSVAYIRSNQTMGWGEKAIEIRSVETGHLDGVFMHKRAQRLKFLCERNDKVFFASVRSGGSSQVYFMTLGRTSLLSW
Sequence of Serine/threonine-protein kinase 10 (Homo sapiens) (O94804 whole entry, looked up): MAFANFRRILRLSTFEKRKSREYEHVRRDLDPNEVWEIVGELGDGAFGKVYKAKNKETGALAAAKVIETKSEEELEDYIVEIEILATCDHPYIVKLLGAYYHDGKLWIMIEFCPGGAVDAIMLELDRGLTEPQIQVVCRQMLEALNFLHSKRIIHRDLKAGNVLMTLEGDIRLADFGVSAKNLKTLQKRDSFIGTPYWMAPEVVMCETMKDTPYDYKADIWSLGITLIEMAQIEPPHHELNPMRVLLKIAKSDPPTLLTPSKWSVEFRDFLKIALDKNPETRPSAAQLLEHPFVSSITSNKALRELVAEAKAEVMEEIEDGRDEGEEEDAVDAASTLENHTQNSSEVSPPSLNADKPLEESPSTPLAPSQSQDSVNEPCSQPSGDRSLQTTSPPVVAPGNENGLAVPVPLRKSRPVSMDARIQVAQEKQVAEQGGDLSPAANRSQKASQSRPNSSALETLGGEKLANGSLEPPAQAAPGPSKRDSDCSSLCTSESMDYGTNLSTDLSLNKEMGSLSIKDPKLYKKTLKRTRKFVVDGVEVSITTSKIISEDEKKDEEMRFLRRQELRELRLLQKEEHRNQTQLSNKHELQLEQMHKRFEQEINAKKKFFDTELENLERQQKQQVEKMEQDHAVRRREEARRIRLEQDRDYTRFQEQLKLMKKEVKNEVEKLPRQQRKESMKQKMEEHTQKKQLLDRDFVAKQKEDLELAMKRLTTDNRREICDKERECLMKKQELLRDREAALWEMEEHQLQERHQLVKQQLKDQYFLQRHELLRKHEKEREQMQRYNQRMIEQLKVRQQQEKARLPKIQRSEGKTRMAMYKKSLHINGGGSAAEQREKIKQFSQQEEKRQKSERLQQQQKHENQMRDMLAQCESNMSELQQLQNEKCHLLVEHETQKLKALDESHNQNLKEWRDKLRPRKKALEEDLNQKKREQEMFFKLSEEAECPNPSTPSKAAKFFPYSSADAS
Sequence of Non-receptor tyrosine-protein kinase TYK2 (Homo sapiens) (P29597 whole entry): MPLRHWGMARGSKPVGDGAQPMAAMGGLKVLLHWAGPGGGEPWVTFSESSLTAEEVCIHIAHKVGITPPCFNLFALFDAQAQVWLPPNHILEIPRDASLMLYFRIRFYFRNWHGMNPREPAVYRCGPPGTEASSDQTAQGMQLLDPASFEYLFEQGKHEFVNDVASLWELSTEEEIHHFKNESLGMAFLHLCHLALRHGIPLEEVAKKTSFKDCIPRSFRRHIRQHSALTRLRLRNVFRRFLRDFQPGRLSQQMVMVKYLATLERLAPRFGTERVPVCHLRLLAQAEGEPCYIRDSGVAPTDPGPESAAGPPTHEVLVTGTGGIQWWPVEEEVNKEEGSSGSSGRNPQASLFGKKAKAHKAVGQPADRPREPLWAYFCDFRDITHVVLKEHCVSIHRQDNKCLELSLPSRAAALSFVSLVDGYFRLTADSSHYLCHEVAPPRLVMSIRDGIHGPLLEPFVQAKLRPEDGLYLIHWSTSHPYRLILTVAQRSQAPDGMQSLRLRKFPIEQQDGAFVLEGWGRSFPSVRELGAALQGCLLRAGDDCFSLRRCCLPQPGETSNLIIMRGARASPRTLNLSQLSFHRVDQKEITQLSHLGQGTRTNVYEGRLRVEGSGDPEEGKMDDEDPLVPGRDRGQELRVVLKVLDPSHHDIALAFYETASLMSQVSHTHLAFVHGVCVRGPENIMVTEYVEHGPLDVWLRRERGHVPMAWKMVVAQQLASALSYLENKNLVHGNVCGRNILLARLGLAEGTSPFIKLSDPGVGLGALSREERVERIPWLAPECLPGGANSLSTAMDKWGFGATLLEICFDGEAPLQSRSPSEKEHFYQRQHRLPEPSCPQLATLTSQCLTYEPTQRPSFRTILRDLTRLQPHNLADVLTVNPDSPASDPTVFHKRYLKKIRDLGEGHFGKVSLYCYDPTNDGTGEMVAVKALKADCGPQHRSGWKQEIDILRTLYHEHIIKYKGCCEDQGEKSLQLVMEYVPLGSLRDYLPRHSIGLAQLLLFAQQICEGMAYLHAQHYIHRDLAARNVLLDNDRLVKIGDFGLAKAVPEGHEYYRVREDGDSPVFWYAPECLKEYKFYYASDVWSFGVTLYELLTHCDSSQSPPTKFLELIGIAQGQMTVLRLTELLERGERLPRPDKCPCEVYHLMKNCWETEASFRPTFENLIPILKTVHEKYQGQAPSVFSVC

Turning to `CCn1cc(-c2ccnc3[nH]ccc23)c(-c2cccc(NC(=O)Nc3ccc(OCc4ccccc4)cc3)c2)n1`, the inhibition in test [1] was -2.6%; in test [2] it was -2.42%; in test [3], -0.53%; in test [4], -0.62%; in test [5], 8.83%; in [6], -1.03%. Besides, the inhibition in test [7] turned out to be 1.79%; in [8], 0.94%; in test [9], 3.41%; in test [10] it was 2.05%; in test [11], 7.41%; in test [12], 2.62%. The inhibition in test [13] was determined as 14.1%; in [14], 0.13%; in [15], 19.5%; in test [16], 2.56%; in test [17], 7.07%; in test [18], 0.73%. Also, the inhibition was 10.4% in [19] and 1.57% in test [20].

For the compound `CCc1nn2ncccc2c1-c1ccnc(NC2CC2)n1`, the inhibition in test [1] was 2.38%; in [2], -0.25%; in [3], 2.68%; in test [4], 1.72%; in [5], 1.87%; in test [6] it was 3.61%. Further, the inhibition in [7] is 3.63%; in test [8], -2%; in test [9], 6.05%; in test [10], 3.98%; in [11] it was 14.8%; in [12], 2.59%. Further, the inhibition was found to be 17.4% in test [13]; 3.06% in test [14]; 24.8% in test [15]; 3.95% in [16]; 8.22% in test [17]; 0.96% in [18]. Besides, the inhibition in test [19] amounted to 3.67%; in test [20], 0.62%.

For the compound `CN1CCC(n2cnc(-c3ccc(F)cc3)c2-c2ccnc(Nc3ccccc3)n2)CC1`, the inhibition in test [1] was 1.74%; in [2] it was 0.31%; in test [3], 1.95%; in [4] it was 1.52%; in test [5], 3.75%; in [6], 3.25%. Also, the inhibition was determined as 5.32% in [7]; 1.84% in test [8]; 8.53% in [9]; 2.13% in [10]; 5.7% in test [11]; 3.55% in test [12]. Also, the inhibition in [13] was 3.9%; in [14] it was 0.71%; in [15], -2.98%; in test [16], 2.62%; in [17] it was 8.59%; in test [18], 1.51%. Further, the values for the inhibition in [19] and in [20] were 10.3% and 4.88%, respectively.

As to `COc1cc2c(cc1Nc1nc(Nc3ccsc3C(N)=O)c3cc[nH]c3n1)N(C(=O)CN(C)C)CCC2(C)C`, the inhibition was determined as 13.6% in test [1]; 3.72% in test [2]; 11.4% in [3]; 4.08% in test [4]; 11.6% in test [5]; 2.02% in [6]. The inhibition is 4.22% in [7]; -4.11% in test [8]; 49.6% in test [9]; 3.59% in test [10]; 13.2% in test [11]; 6.17% in test [12]. The inhibition was determined as 11.7% in test [13]; 4.7% in test [14]; 13.7% in [15]; 6.3% in [16]; 17.3% in test [17]; 4.1% in test [18]. In addition, the inhibition was found to be 22.6% in test [19] and 12.1% in [20].
